The source of these data is the supplement of paper PMC3334620.

The full ranking holds about 33,000 sequences; the median of “E-score (-0.5 to 0.5)” is about -0.032, and the highest 2% start at about 0.36. For the sample, the highest values were picked, then their nearest neighbours and some sequences at random.

For this assay, the target named is T1, Sko1 (UniProt Q02100).
T1 sequence: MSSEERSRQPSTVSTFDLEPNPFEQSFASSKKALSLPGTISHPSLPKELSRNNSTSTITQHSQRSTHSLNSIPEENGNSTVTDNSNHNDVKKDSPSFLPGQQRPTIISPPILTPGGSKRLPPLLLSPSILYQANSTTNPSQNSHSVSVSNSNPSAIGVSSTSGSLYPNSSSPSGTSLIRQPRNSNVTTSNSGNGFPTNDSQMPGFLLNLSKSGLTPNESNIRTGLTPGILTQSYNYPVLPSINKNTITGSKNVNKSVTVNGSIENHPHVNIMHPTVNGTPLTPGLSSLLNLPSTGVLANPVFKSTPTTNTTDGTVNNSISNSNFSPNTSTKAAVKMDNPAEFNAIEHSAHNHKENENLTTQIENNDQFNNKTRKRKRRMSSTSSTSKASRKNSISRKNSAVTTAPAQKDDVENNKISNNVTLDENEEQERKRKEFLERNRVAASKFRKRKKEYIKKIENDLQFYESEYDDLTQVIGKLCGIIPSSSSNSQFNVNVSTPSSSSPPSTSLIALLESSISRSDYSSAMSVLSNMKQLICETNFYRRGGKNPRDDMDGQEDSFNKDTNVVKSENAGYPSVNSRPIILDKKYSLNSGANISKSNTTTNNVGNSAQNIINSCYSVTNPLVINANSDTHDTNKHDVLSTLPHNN
The assay can be described thus: PBM E-score (8-mer binding enrichment) (E-score (-0.5 to 0.5)); higher = stronger / more preferred TF binding. Conditions: protein concentration: 200 nM; construct: GST-full length. In a few lines:
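The E-score, a modified Wilcoxon-Mann-Whitney statistic, was computed by the Universal PBM Analysis Suite for every ungapped eight-base word pooled with its reverse complement. Scans behind it were normalised with masliner after bound GST-tagged yeast transcription factors were detected with fluorescent anti-GST. The proteins, at about 100-200 nM, had been applied to universal all-10-mer Agilent arrays made double-stranded by primer extension.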
In the case of AATGATGA, the “PBM E-score” value came out at 0.328. On to CGTGGGAA, for which the “PBM E-score” value is 0.00507. As for GCGCAATA, the figure is 0.0795. On to CATGCGTA, for which the “PBM E-score” value is 0.38. As for ATGTCCAC, the “PBM E-score” value amounted to 0.116. For the sequence ATTACATA, the “PBM E-score” value amounted to 0.386.

GGACCCTA: the “PBM E-score” value stood at -0.273. As for ATTATGTA, the figure is 0.398. As for CACACGGC, the “PBM E-score” value is -0.0173. Consider AACGCAAC, for which the “PBM E-score” value stood at 0.289. TACGGTGA: the “PBM E-score” value amounted to 0.0938.

Turning to AGATTACC, the “PBM E-score” value was 0.108. CAGGGAAG: the “PBM E-score” value amounted to -0.212.

On to CACGTGAG, for which the “PBM E-score” value is 0.344.

Turning to GACGTGAC, the “PBM E-score” value was 0.432.

Consider AACCCGTG, for which the “PBM E-score” value amounted to -0.216. As for CTTGAAAG, the figure is -0.0877; as for AACGCAAA, 0.175; as for ACGTCAGC, 0.48. For GAGATGAC, the “PBM E-score” value was determined as 0.254. Take ACGTGGAT: the “PBM E-score” value came out at 0.398. Regarding AAGGATCC, the “PBM E-score” value is -0.254. Take AAACGTGT: the “PBM E-score” value is 0.288.

For GTCATCAC, the “PBM E-score” value was determined as 0.368. As for AGCGAAGC, the “PBM E-score” value is -0.0755. Turning to CTAGAATC, the “PBM E-score” value is -0.0473. As to TATAACGA, the “PBM E-score” value is 0.186. Regarding CCGTCTGA, the “PBM E-score” value is -0.224. With GGTATACA, the “PBM E-score” value was 0.0243.

For the sequence AAGTATCT, the “PBM E-score” value is 0.0671. As for AATCGACG, the figure is 0.295; as for GTTCCGCA, 0.00536; as for ATATCAAC, 0.141. Regarding ACGTGTTA, the “PBM E-score” value is 0.434. As to ACTCGTAA, the “PBM E-score” value came out at 0.345. As for CATCGAGA, the figure is 0.0586; as for AGTGCGTG, 0.152. With GACGTTTA, the “PBM E-score” value is 0.386. GCGTATCA: the “PBM E-score” value stood at 0.131. In the case of ACACGTCA, the “PBM E-score” value is 0.489. In the case of ACGACGTA, the “PBM E-score” value worked out at 0.446. In the case of AAGTAGCT, the “PBM E-score” value is 0.0695. As for GGACGTGA, the “PBM E-score” value is 0.181. For GCCTCAGA, the “PBM E-score” value is -0.148. For CTCGTAAA, the “PBM E-score” value was 0.139. Turning to ACTTTTGC, the “PBM E-score” value was 0.185. Regarding GACGTAAC, the “PBM E-score” value was determined as 0.467. As for ACCTAGCG, the figure is -0.0355; as for AATTTACG, 0.332; as for ATAATGAC, 0.378. As for GCGTATTA, the figure is 0.333; as for CCCACGTA, 0.39; as for ATTGACGG, 0.0348. As for CCACCTGA, the figure is -0.0745.

Consider TCACAAGA, for which the “PBM E-score” value was -0.00762. As for TGATGTAA, the “PBM E-score” value amounted to 0.434.

On to TAACGCAA, for which the “PBM E-score” value was 0.312. On to CTAACTTC, for which the “PBM E-score” value was 0.0478. Take GAATGACA: the “PBM E-score” value is 0.249. Regarding TGAATGAA, the “PBM E-score” value was 0.197. In the case of ATACTTAG, the “PBM E-score” value amounted to -0.0209.

Consider AGATGCAT, for which the “PBM E-score” value was -0.0801.

Consider ATCACGGA, for which the “PBM E-score” value was 0.126. As for CCGGCCGG, the figure is -0.373. Consider AACGTATA, for which the “PBM E-score” value was found to be 0.406. As for TACCCTGA, the figure is -0.126; as for ACGCCCTC, -0.134. Consider GCTTAGCC, for which the “PBM E-score” value stood at -0.313. On to AGCTAACA, for which the “PBM E-score” value was -0.0839.

As for ACCTAACT, the “PBM E-score” value was 0.0945.

AAGTAAAT: the “PBM E-score” value was 0.139. For the sequence ACGGACTA, the “PBM E-score” value is 0.0518. As for AATACGCG, the figure is 0.287.

Consider AAGGTTAA, for which the “PBM E-score” value is 0.06. As for CTTTGGGA, the figure is -0.187; as for TATGACGA, 0.475; as for ACGGCCCA, -0.317.

Regarding CGAGTGGA, the “PBM E-score” value was -0.154. As to GACGTATA, the “PBM E-score” value was 0.453.

Regarding GAAAGTGC, the “PBM E-score” value is -0.11. For GGTATGAC, the “PBM E-score” value came to 0.183. Regarding CAGCTGAC, the “PBM E-score” value is 0.0244.

Turning to AAAACAGT, the “PBM E-score” value stood at 0.0855. As for AGGTCACT, the “PBM E-score” value is -0.0104.

Consider AAGGATGG, for which the “PBM E-score” value is 0.00772. ACCTTCGT: the “PBM E-score” value was determined as 0.0282. As to CTACATAA, the “PBM E-score” value amounted to 0.194. As for TATCGCCA, the “PBM E-score” value worked out at 0.0834. Turning to CCCGTAGG, the “PBM E-score” value was -0.194. With CGATGTAA, the “PBM E-score” value turned out to be 0.175. As for ACGTTTAA, the “PBM E-score” value came to 0.406.

On to AAATGACC, for which the “PBM E-score” value was 0.0951. Turning to GACGTTAA, the “PBM E-score” value was found to be 0.368. As for AAGCGTAA, the figure is 0.241; as for AACGTTTA, 0.31.

For the sequence CCCATCGC, the “PBM E-score” value came to -0.232. GCAGCGGA: the “PBM E-score” value came out at -0.11. Take ATAATCTA: the “PBM E-score” value worked out at 0.189. In the case of AATACGCA, the “PBM E-score” value worked out at 0.407. As for CGAATACG, the figure is 0.406; as for AGTATTTC, 0.108.

Consider TATCGTGA, for which the “PBM E-score” value turned out to be 0.168. Consider GTAGGCTA, for which the “PBM E-score” value was 0.0728.

As for GAGAGCCA, the “PBM E-score” value was -0.118. Regarding GTACGGCA, the “PBM E-score” value is 0.0279. Take TGACGCAA: the “PBM E-score” value was determined as 0.483. For AAAATGAT, the “PBM E-score” value was 0.246.

As to ACGTACAG, the “PBM E-score” value was found to be 0.415. Consider TCACTGCA, for which the “PBM E-score” value stood at 0.175.

On to GATTGGTA, for which the “PBM E-score” value was determined as -0.054. As for GCGTAGAC, the “PBM E-score” value is 0.0511. As for GTACCTGA, the “PBM E-score” value is 0.16. In the case of AAGATGAC, the “PBM E-score” value stood at 0.337.
